This is an account of results in PubChem BioAssay AID488969 (Vanderbilt High Throughput Screening Facility, 2010).

In all, about 110,000 compounds were measured (“z-score”: median about -0.1, highest 2% from about 2 on). Shown is part of a subset that was picked to be rich in the highest values. Activity calls are given as the source filed them.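 The calls were made as follows: active = z-score in the third read window above 3 or below -3; inactive = the rest.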

In the experiment the target is Metabotropic glutamate receptor 8 (Rattus norvegicus) (UniProt P70579). The experiment is described as follows: rat mGluR8 modulators via GIRK flux, primary screen, cell-based, thallium flux, HTS (AID 488969). As to conditions: HEK293 rat mGluR8, GIRK (G protein-gated inwardly rectifying potassium channel) thallium flux, FluoZin2; at 10 µM; stronger effect = higher value; submaximal glutamate (EC20) added with thallium.
Metabotropic glutamate receptor 8 (Rattus norvegicus), sequence (P70579 whole entry, looked up): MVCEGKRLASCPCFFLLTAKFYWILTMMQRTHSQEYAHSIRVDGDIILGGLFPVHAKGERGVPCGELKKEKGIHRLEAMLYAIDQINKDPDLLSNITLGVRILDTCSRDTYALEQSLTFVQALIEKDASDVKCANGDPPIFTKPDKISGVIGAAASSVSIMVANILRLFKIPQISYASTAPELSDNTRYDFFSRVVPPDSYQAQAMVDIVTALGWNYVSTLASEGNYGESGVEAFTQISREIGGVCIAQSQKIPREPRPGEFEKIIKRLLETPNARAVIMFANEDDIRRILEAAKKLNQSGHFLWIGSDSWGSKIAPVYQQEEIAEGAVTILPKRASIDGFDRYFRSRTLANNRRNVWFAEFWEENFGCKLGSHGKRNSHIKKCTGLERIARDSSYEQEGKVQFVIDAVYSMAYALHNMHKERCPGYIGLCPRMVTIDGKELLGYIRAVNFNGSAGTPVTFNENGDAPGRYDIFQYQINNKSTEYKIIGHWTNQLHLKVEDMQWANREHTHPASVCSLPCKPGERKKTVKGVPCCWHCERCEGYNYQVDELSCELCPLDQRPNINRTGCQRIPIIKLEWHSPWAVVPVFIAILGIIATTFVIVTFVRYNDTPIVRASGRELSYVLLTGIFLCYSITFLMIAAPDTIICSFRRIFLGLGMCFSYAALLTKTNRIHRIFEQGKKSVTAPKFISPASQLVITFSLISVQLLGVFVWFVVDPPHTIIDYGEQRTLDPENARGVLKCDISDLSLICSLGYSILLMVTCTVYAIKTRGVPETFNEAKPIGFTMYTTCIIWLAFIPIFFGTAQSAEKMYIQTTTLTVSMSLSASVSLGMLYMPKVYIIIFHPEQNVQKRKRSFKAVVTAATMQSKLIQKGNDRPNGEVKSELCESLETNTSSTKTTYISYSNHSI
`CCCCNC(=O)c1ccccc1NC(=O)CN(c1ccccc1)S(=O)(=O)N(C)C` registered a z-score of 2.11.

For the molecule `CCn1cc(C(=O)N2CCN(Cc3ccc4c(c3)OCO4)CC2)c(=O)c2ccc(C)nc21`, the z-score is -0.451. Take `O/N=C/c1cc(Cl)ccc1OCc1cccc2ccccc12`: the z-score was 2.76.

With `O=C(NC(=S)NCC1CCCO1)c1ccc([N+](=O)[O-])cc1` (configuration not stated), the z-score turned out to be -0.067.

For `C=CCOn1c(=O)c(-c2cccs2)[n+]([O-])c2ccccc21`, the z-score was 3.49 (active). As for `CCN(CC)P1(=O)OC(c2cc(OC)c(OC)c(OC)c2)=Nc2c1c(C)nn2-c1ccccc1` (configuration not stated), the figure is -1.4.

`CCCN1C(=O)/C(=C/c2ccc(C)s2)NC1=S`: the z-score is 13.9 (active).

As to `COc1cc2c(=O)n(CCCN3CCOCC3)c(=S)[nH]c2c(OC)c1OC`, the z-score is 2.07. With `CCOC(=O)c1ccc(NC(=S)N2CCN(Cc3ccccc3)CC2)cc1` the figure was -0.2.

Consider `Cc1ccc(C)c(NC(=O)c2cnn3ccccc23)c1`, for which the z-score was -0.0235. With `CC1CSc2ccccc2NC1=S` (configuration not stated) the figure was 3.72 (active); with `O=S(=O)(Nc1ccc(N2CCOCC2)cc1)c1ccc(Cl)s1`, -0.104.

As for `CCOC(=O)c1ccc(-n2c(C)ccc2C)cc1`, the z-score is -0.201. As for `CCOC(=O)c1c(C)c(C(=O)Nc2cc(OC)ccc2OC)c(C)n1CC`, the figure is -0.853; as for `CN(C)c1ccc(/C=N\NC(=S)SCN2C(=O)C3CCC(C)(C2=O)C3(C)C)cc1` (configuration not stated), 1.74; as for `CC(OC(=O)CN(C)S(=O)(=O)c1ccc(Cl)cc1)C(=O)Nc1ncc(Cl)cc1Cl` (configuration not stated), -0.285. As for `CC(C)c1nc(=S)c2ccccc2[nH]1`, the figure is 13.7 (active). `CC(=O)Nc1ccc(NC(=O)CSc2ccc(C(F)(F)F)cc2[N+](=O)[O-])cc1` yielded a z-score of -0.252. As for `Cc1ccc(/C([O-])=C(/C(=S)NCc2ccco2)[n+]2ccccc2)cc1`, the figure is -0.112; as for `O=C(NNC(=S)Nc1cccc(C(F)(F)F)c1)c1cccc(Cl)c1`, 2.97; as for `COc1cc(/C=N/NC(=O)CCn2nnc3ccccc32)ccc1O`, -0.659. `COc1cc(-n2c(C)nc3cc(C(=O)NCCN4CCOCC4)ccc32)cc(OC)c1OC` showed a z-score of -0.57. As for `Cc1ccc2c(Cn3cc(C(F)(F)F)cc(Cl)c3=O)cc(=O)oc2c1`, the figure is -0.249; as for `C=C(C)[C@H]1CC=C(C)/C(=N/NC(=O)CNc2ccccc2OC)C1`, 0.284; as for `Cc1cc(NC(=O)CSc2nc3ccccc3c(=O)n2Cc2ccccc2)no1`, 4.05 (active). On to `O=C(CN(c1ccc(Cl)cc1)S(=O)(=O)c1ccccc1)N1CCN(c2ccccc2)CC1`, for which the z-score is -0.37. As for `COc1ccc(NC2=CC(c3ccc(OC)c(OC)c3)N(c3ccc(OC)cc3)C2=O)cc1` (configuration not stated), the figure is -0.044.

Molecule `Cn1c(=O)c2c(ncn2CC(=O)OCC(=O)Nc2ccccc2Cl)n(C)c1=O` gave a z-score of -0.159. Regarding `CCCCn1ccnc1C(=O)c1cc(S(=O)(=O)N2CCOCC2)ccc1C`, the z-score was -0.0858.

`O=C(C[n+]1ccc2ccccc2c1)Nc1cc(C(F)(F)F)ccc1Cl` had a z-score of -0.746. With `CCCCn1c(=O)c(C(=O)c2ccccc2)nc2ccccc21` the figure was -0.617; with `Cc1onc(-c2ccccc2Cl)c1C(=O)NC(=S)NCCc1ccccc1`, 2.63; with `Cc1ccc(Cn2c(=N)n(CC(O)c3ccco3)c3ccccc32)cc1` (configuration not stated), 1.09. As for `CC(C)(C)C1CCc2c(C(=O)N/N=C/c3cccs3)csc2C1` (configuration not stated), the figure is 3.34 (active); as for `Cc1cccc(NC(=O)NC(C)CCc2ccccc2)c1` (configuration not stated), 4.17 (active); as for `Nc1c(S(=O)(=O)c2cccs2)c2nc3ccccc3nc2n1Cc1ccc2c(c1)OCO2`, -0.174. As to `CCOc1ccc(NCc2cc3c(C(C)(C)C)nn(-c4ccccc4)c3[nH]c2=O)cc1`, the z-score stood at -0.079. `O=C(NC(=S)Nc1ccc(N2CCOCC2)cc1)c1ccc2c(c1)OCCO2`: the z-score worked out at 0.0862.

`O=C(CCc1ccccc1)N1CCN(c2ccccn2)CC1` registered a z-score of -0.254. As for `Oc1[nH]c2ccccc2c1/C=N/c1nccs1`, the figure is 2.09; as for `O=C(NCc1ccccn1)c1cc(-c2ccc(-c3ccccc3)cc2)nc2ccccc12`, -0.368. `FC(F)(F)COc1nc(OCC(F)(F)F)nc(N2CCN(c3ccccc3)CC2)n1` came in with a z-score of -0.193. In turn, `OCCCCNCc1ccc(OCc2ccc(Cl)cc2Cl)cc1` came in with a z-score of 1.19.

The molecule `CCOC(=O)N1CCN(C(=O)N2CCOCC2)CC1` displayed a z-score of 0.275. For `NC(=O)C(c1ncc(C(F)(F)F)cc1Cl)c1c(Cl)cccc1Cl` (configuration not stated), the z-score is -0.197. With `CCN(CC)C(=O)C1CC(=O)OC12CCCCC2` (configuration not stated) the figure was -0.477. The molecule `C[C@H](C(=O)C=[N+]=[N-])N1C(=O)c2ccccc2C1=O` had a z-score of -0.275. In turn, `O=C(COc1ccccc1Cl)Nc1cc(Cl)ccc1Oc1ccccc1` displayed a z-score of -0.0408. As for `COc1cc(/C=N/O)cc(Br)c1OCC(=O)NCc1ccccc1`, the figure is 0.215; as for `Cc1cc(C(=O)Nc2sc3c(c2C#N)CCC3)no1`, -0.0664; as for `CC(C)(C)C1CC=C2C(C#N)=C(N)C(C#N)(C#N)C(c3cccs3)C2C1` (configuration not stated), 0.0392. Regarding `C=CCc1c(C)nc(SC)nc1Nc1ccccc1`, the z-score came to -0.563. In turn, `S=c1nc2ccccc2c2nc(-c3ccccc3)[nH]n12` came in with a z-score of 2.81. With `Cc1ccccc1-c1nnn(CC(=O)N2CCN(S(=O)(=O)c3ccc(Cl)cc3)CC2)n1` the figure was -0.031; with `CCOC(=O)c1c(C)nc2sc3c(=O)n(-c4ccc(C(C)=O)cc4)cnc3c2c1-c1ccc(Cl)cc1`, -0.533; with `Cc1nc(Nc2ccccc2)[nH]c(=O)c1CCC(C)C`, 2.73. With `O=S(=O)(Cc1ccccc1Cl)CC(O)COc1ccccc1Cl` (configuration not stated) the figure was -0.273; with `CC1(C)CC(=O)C2=C(C1)N(Cc1ccco1)C(=O)C2(NC(=O)c1ccc(Cl)cc1Cl)C(F)(F)F` (configuration not stated), -0.289. With `COCCn1c(SCC(=O)c2ccc3c(c2)OCCO3)nnc1-c1ccoc1C`, the z-score was -0.231. With `CCOC(=O)C(CCOc1cccc(CC)c1)C(=O)OCC`, the z-score is -0.709. With `COC(=O)CN1C(=O)CSc2ncccc21` the figure was 0.767. The molecule `CCCCC(=O)NC(=S)NNC(=O)CC#N` gave a z-score of -0.265. With `CC(C)(C)NC(=O)C(=O)NNC(=O)COc1ccccc1`, the z-score was found to be 0.182. As for `CC(=O)Nc1c(-c2ccc(F)cc2)nc2ccccn12`, the figure is 2.25. As for `O=C(Cc1ccccc1)Nc1c[nH]c(=O)[nH]c1=O`, the z-score is -0.449. As for `CN1CCN(Cc2cccc(Oc3ccc(Cl)cc3)c2)CC1`, the figure is 4 (active). In turn, `COc1ccc2nc(N)sc2c1` registered a z-score of 0.0701. As for `Cc1cccc2sc(NC(=O)C3CCN(S(=O)(=O)c4cc([N+](=O)[O-])ccc4Cl)CC3)nc12`, the figure is 0.0365; as for `O=C(Nc1ccccc1C(=O)N/N=C/c1ccco1)c1ccccc1Cl`, 0.924. In turn, `CCC(CC)NC(=O)COC(=O)c1ccc(OCc2ccc(C(C)=O)cc2OC)c(OC)c1` registered a z-score of -0.23.

In the case of `CN(C)S(=O)(=O)c1cccc(NC(=O)COC(=O)CCC(=O)c2ccc(F)cc2)c1`, the z-score is -0.326. With `O=C(CCCn1c(=S)[nH]c2cc3c(cc2c1=O)OCO3)N1CCN(C2CCCCC2)CC1` the figure was -0.008. `Nc1nnc(Cc2ccccc2)s1`: the z-score amounted to -0.122. As for `CCC(=O)NC(=S)Nc1ccccc1C(F)(F)F`, the figure is 0.0622; as for `Cc1ccc(NC(=O)NNC(=O)c2cccs2)cc1`, 0.53. Turning to `COc1ccc(/C=C2\SC(=O)N=C2N)cc1OC`, the z-score was 0.0136. With `CCOC(=O)c1cc2c(nc1NC(=S)Nc1ccccc1)CC(C)(C)OC2`, the z-score was -0.292. In turn, `Cc1cc(-c2nn(-c3ccccc3)cc2/C=C2\SC(N)=NC2=O)ccc1OC(C)C` came in with a z-score of -0.0568. As for `Cn1nnc(NC(=O)c2cccc(OCc3ccccc3)c2)n1`, the figure is -0.179; as for `CN(C(=O)COC(=O)c1ccccc1SCC(=O)NC1CCCCCCC1)C1CCS(=O)(=O)C1` (configuration not stated), -0.32. With `COC(=O)CSc1nc2c(c(=O)[nH]c(=O)n2C)n1CCC(C)C` the figure was -0.127; with `CCCn1nnnc1NCc1cccn1C`, 1.98. As for `C=CCNC(=O)c1ccc(-c2nc(-c3ccc(Cl)c(Cl)c3)cs2)cc1`, the figure is -0.148; as for `Cc1ccccc1C(=O)Nc1nncs1`, -0.0319. On to `Cc1cc(-c2ccccc2)c(C#N)c(=S)[nH]1`, for which the z-score is 0.152. The molecule `CSc1nnc(C2CCCN2)n1C` (configuration not stated) yielded a z-score of 0.383.

Turning to `CCN1CCN(C(c2ccc(OC)cc2)C(O)C(=O)c2c[nH]c3ccccc23)CC1` (configuration not stated), the z-score is 0.0792.

As for `CCCOC(=S)NC(=O)c1sc2ccccc2c1Cl`, the z-score is 12 (active).

Molecule `Cc1ccc2[nH]c(=O)c(CN(CCO)C(=O)N(C)C)cc2c1` yielded a z-score of -0.0536. `C=CCN(CC=C)C(=S)NC(=O)/C=C/c1ccc(C)cc1`: the z-score is 4.57 (active). Molecule `COc1cccc2sc(Nc3nc(-c4cc5ccccc5oc4=O)cs3)nc12` yielded a z-score of 0.111. `CN1CCC(OC(=O)COc2ccc(C(C)(C)C)cc2)CC1` showed a z-score of 0.712.

Molecule `CC1(C)CC(=O)c2cnc(N3CCc4ccccc4C3)nc2C1` returned a z-score of 0.63.

Consider `CCN(CC)CCn1c(NC(=O)c2ccc(Cl)cc2)nc2ccccc21`, for which the z-score was 4.18 (active). With `Cc1ccc(NC(=O)c2cc(-c3ccccc3)nn2-c2ccccc2)cc1` the figure was 1.28; with `CC1=C(C(=O)Nc2ccccc2)C(c2ccco2)C(C#N)=C(SCC(=O)Nc2cccc(C)c2C)N1` (configuration not stated), 0.693. As for `O=C(O)CC1C(=O)NCCN1Cc1ccc(F)c(F)c1` (configuration not stated), the figure is -0.183; as for `O=C(Nc1ccc2c(c1)oc1ccccc12)c1ccc2c(c1)OCO2`, 0.81; as for `COc1ccc(C(=O)CSc2nc3ccccc3n2CC(=O)NC(C)(C)C)cc1`, -0.144. As for `Cc1cccc(C(=O)Nc2nc(C)c(C(=O)Nc3ccc4c(c3)CCC4)s2)c1`, the figure is -0.0981; as for `CCC(=O)c1ccc(N2CCCCCC2)c(F)c1`, -0.499; as for `COc1ccc(NCC(=O)Nc2ccccc2C#N)cc1Cl`, -0.204. The molecule `O=C(CSc1nc2cc(Cl)ccc2s1)NCc1ccc2c(c1)OCO2` had a z-score of -0.0385.

As to `CCOC(=O)Cc1csc(NC(=S)NC(=O)CC(C)C)n1`, the z-score is 1.27. As for `COc1ccc(C(=O)NNC(=O)CN2CCC(n3nnc4cc(F)ccc43)CC2)cc1`, the figure is -0.223. With `CCOC(=O)C/C(C)=N/NC(=O)COc1ccccc1C`, the z-score is 0.0596. Molecule `Cc1c(Cl)cnc(NC(=O)COC(=O)CCC(=O)c2cccs2)c1Cl` displayed a z-score of -0.28. With `CCC(=O)Nc1ccc(NC(=O)C23CC4CC(CC(C4)C2)C3)cn1` the figure was -0.0944; with `Cc1[nH]n(-c2ccc([N+](=O)[O-])cc2)c(=O)c1C=NCCc1c(C)[nH]c2ccccc12`, -0.0759. Take `N#CCSc1nc2ccc(N3CCOCC3)cc2c(=O)n1CCc1ccccc1`: the z-score is 4.95 (active).

As for `O=C(Nc1ccc2c(c1)OCO2)N1CCOCC1`, the z-score stood at 0.476.

The molecule `COC(=O)Nc1ccc([N+](=O)[O-])cc1OC` yielded a z-score of -0.117.
